The test system of experiment [1] is Human papillomavirus type 1a protein E7 (residues 44-93). Briefly: small molecules binding HPV E7 44-93 – biochemical, small-molecule microarray, residues 44-93, 635 nm fluorescence, primary screen (AID 1108).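 Also: E7 fragment applied at 1 µg/mL in TBST for 1 h at 4 C; score combines spot fluorescence with its signal to noise ratio.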 The note with it: fluorescence 635 nm, higher = more signal.
Experiment [2] is described as follows: hepatitis C replication reporter changes, two-sided – Huh7 cells, luciferase reporter, HCV replication inhibitor project, primary screen (AID 1109).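 Also: huh7 hepatoma cells harbouring a luciferase neomycin HCV replicon reporter; luciferase luminescence as measure of HCV replicon replication; test concentration not given here.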 The note with it: Huh7 HCV replicon luciferase reporter, 48 h; higher = more signal. Background: Reporter assays use an easily measured gene product as a stand-in for the process of interest.
In experiment [3] the target is Left-right determination factor 2 (Homo sapiens) (UniProt O00292). Briefly: small molecules binding LEFTY2 protein – biochemical, small-molecule microarray, 635 nm fluorescence scan, primary screen (AID 1110). Conditions: higher = more signal.
Experiment [4] concerns the target Calmodulin-1 (Homo sapiens) (UniProt P0DP23). The experiment can be described thus: small molecules binding calmodulin-1 with EGTA – biochemical, small-molecule microarray, Cy5-labelled CALM1, profiling panel (AID 1111).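 Also: labelled calmodulin applied in Tris saline Tween buffer holding calcium plus EGTA and DTT.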 The note with it: Cy5-CALM1 binding fluorescence, higher = more signal.
The target is the same in experiment [5]. The experiment can be described thus: small molecules binding Ca-loaded calmodulin-1 – biochemical, small-molecule microarray, Cy5-labelled CALM1, plus calcium, artefact control for SMM control-protein annotation, profiling panel (AID 1112).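 Also: score merges spot fluorescence with signal to noise from triplicate slides.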 The note with it: Cy5-CALM1 binding fluorescence, higher = more signal.
Experiment [6] can be described thus: probe aWnt5a binding to arrayed compounds – biochemical, biotinylated probe, 635/667 nm fluorescence, primary screen (AID 1113).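 Also: score merges 667 nm fluorescence intensity with signal-to-noise per printed feature.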 Conditions: small-molecule microarray, higher = more signal.
Experiment [7] in a line: probe aShh binding to arrayed compounds – biochemical, biotinylated probe, 635/667 nm fluorescence, primary screen (AID 1114).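 Also: probe is biotin-labelled aShh protein from a stem cell growth factor screen; measures binding of labelled protein to compounds printed on the slide; score merges feature fluorescence at 667 nm with signal-to-noise.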 Conditions: small-molecule microarray, higher = more signal.
Experiment [8] in a line: probe aNog binding to arrayed compounds – biochemical, biotinylated probe, 635/667 nm fluorescence, primary screen (AID 1115).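 Also: probe is biotinylated aNog protein used at 0.15 µg/mL for 1 h at 4 C; z-score combines 667 nm fluorescence of each spot with its signal to noise.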 The note with it: small-molecule microarray, higher = more signal.
The target in experiment [9] is Torsin-1A-interacting protein 1 (Homo sapiens) (UniProt Q5JTV8). The experiment can be described thus: compound microarray binding of lysate hLAP1 – cell lysate, small-molecule microarray, COS7 lysate, 635/667 nm fluorescence, primary screen (AID 1116). The note with it: 635 nm fluorescence, higher = more signal.
The target of experiment [10] is Alpha-bungarotoxin (Bungarus multicinctus) (UniProt P60615). Briefly: compounds binding labelled alpha-BTX control protein – biochemical, small-molecule microarray, Alexa647 label, 635/667 nm fluorescence, artefact control for SMM control protein annotation, profiling panel (AID 1117). The note with it: alpha-BTX-A647 binding fluorescence, higher = more signal.

Data on 13 compounds can be found in PubChem BioAssay.

Sequence of Torsin-1A-interacting protein 1 (Homo sapiens) (Q5JTV8 whole entry, looked up): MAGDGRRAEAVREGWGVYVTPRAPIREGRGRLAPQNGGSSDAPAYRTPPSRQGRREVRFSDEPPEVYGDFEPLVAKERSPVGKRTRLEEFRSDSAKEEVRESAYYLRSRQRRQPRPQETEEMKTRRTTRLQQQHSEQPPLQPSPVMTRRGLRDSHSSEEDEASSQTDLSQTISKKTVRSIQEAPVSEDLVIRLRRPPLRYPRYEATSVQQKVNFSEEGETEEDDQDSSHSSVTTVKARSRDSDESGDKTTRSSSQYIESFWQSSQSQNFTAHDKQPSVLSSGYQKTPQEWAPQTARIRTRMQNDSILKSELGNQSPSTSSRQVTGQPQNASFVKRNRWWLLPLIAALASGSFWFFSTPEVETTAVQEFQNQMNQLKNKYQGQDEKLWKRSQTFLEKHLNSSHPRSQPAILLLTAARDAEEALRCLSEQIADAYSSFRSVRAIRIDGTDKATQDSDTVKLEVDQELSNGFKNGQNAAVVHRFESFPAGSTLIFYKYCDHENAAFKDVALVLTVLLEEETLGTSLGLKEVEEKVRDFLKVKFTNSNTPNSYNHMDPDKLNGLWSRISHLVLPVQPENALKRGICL
Sequence of Left-right determination factor 2 (Homo sapiens) (O00292 whole entry, looked up): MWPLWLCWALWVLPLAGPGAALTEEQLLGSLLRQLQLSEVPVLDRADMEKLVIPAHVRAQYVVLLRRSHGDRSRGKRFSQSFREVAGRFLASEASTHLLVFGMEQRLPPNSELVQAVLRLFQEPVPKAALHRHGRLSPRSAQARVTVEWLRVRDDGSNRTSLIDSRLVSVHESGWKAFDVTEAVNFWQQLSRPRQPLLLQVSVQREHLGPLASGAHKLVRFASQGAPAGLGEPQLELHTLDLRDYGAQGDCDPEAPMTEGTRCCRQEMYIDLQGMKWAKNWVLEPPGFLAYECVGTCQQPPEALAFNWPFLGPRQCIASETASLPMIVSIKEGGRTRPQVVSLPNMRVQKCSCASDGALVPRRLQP
Sequence of Alpha-bungarotoxin (Bungarus multicinctus) (P60615 whole entry, looked up): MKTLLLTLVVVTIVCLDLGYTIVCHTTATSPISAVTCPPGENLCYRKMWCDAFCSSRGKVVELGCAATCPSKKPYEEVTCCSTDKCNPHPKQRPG

In the case of `COC(=O)[C@H](Cc1ccccc1)N[C@@H](/C=C/C1CC1)[C@H](O)Cc1ccccc1`, the composite z-score was -0.431 in [1]; -0.517 in experiment [3]; 0.125 in experiment [4]; -0.736 in experiment [5]; 0.454 in [6]; -0.309 in experiment [7]. Besides, the values for the composite z-score in [8], in experiment [9] and in experiment [10] were -0.349, 0.729 and 0.342, respectively. Further, in experiment [2], the z-score is -0.95.

For `COC(=O)[C@H](Cc1ccccc1)N1CC2=C[C@@H](C3CC3)n3c(=O)n(C)c(=O)n3[C@H]2[C@@H]1[C@@H](O)Cc1ccccc1`, the composite z-score in experiment [1] is 1.35; in [3] it was 0.41; in experiment [4] it was -0.319; in experiment [5], 0.0057; in [6] it was -0.0718; in [7] it was -0.0035. The composite z-score in experiment [8] is 0.0121; in [9] it was 0.685; in [10] it was -0.0518. For the same compound, the z-score in experiment [2] was -1.08.

On to `CCCCCN1CC=CC23O[C@@H]4/C=C\CCC(C)OC(=O)C4[C@H]2C(=O)N(C(C)CO)[C@@H]3C1=O` (stereo not given in full), for which the composite z-score was 0.67 in experiment [1]; -0.441 in [3]; -0.213 in experiment [4]; -1.04 in experiment [5]; -0.175 in experiment [6]; -0.282 in experiment [7]. The composite z-score is -0.17 in experiment [8], -0.537 in experiment [9] and -0.453 in [10]. The z-score in experiment [2] was -0.862.

For `C=CCNC(=O)[C@H]1[C@@H]2C(=O)O[C@@H](c3ccccc3)[C@@H](c3ccccc3)N2[C@@H](c2ccccc2OCCO)[C@]12C(=O)Nc1ccc(C#CCCO)cc12`, the composite z-score in experiment [1] was 1.39; in experiment [3] it was 0.607; in [4], -0.231; in experiment [5] it was -0.09; in experiment [6], 0.0357; in [7], -0.206. The composite z-score in experiment [8] came to 0.0703; in [9], 0.567; in experiment [10] it was 0.365. Besides, the z-score in experiment [2] is -2.26.

Turning to `CC(C)OC(=O)C=C1C[C@@H](c2ccccn2)O[C@@H](c2ccccn2)O1`, the composite z-score was -0.0187 in [1]; 1.05 in [3]; -1.38 in experiment [4]; -0.98 in [5]; -0.0607 in experiment [6]; 0.489 in [7]. The figures for the composite z-score in [8], in [9] and in experiment [10] were -0.457, 0.429 and 0.6, respectively. In [2], the z-score was -0.884.

Turning to `C=CCNC(=O)[C@@H]1[C@H]2C(=O)O[C@H](c3ccccc3)[C@H](c3ccccc3)N2[C@H](c2ccc(O)cc2)[C@@]12C(=O)N(C(=O)OCCOC)c1ccc(C#CCNC(N)=O)cc12`, the composite z-score is 1.32 in [1]; 0.31 in [3]; 1.83 in experiment [4]; 0.294 in experiment [5]; 0.0017 in experiment [6]; 1.68 in experiment [7]. Also, the values for the composite z-score in experiment [8], in [9] and in experiment [10] were 0.681, 1.45 and 0.83, respectively. The compound also showed a z-score in experiment [2] of -0.578.

For the compound `C=CCN1C(=O)[C@@]2(Cc3ccccc31)N=C(c1ccc(OCCCO)cc1)O[C@H]2c1ccccc1`, the composite z-score is 0.896 in experiment [1]; 0.308 in experiment [3]; 0.355 in experiment [4]; -0.231 in experiment [5]; 0.0458 in [6]; 0.308 in experiment [7]. In addition, the results for the composite z-score in [8], in experiment [9] and in [10] were 0.89, 0.895 and 0.306, respectively. In [2], this compound returned a z-score of -2.11.

Take `CCOC(=O)C[C@H]1[C@H](OC(=O)c2ccccc2-c2ccccc2)[C@@H](NC(=O)CC(C)C)c2cc(OCCCO)ccc2N1C(=O)Cc1ccc(OC)cc1`: the composite z-score was -0.0946 in [1]; -0.262 in experiment [3]; -0.0904 in experiment [4]; -0.265 in [5]; -0.0953 in experiment [6]; 0.199 in [7]. Moreover, the values for the composite z-score in experiment [8], in experiment [9] and in experiment [10] were -0.326, 0.784 and -0.213, respectively. In experiment [2], the z-score is -1.25.

As to `COC(=O)[C@@]1(Cc2ccc(OC)cc2)[C@H]2c3cc(C(=O)N4CCCC4)n(Cc4ccc(C)c(F)c4F)c3C[C@H]2CN1C(=O)c1ccccc1`, the composite z-score in [1] was 1.48; in experiment [3], -0.401; in [4], 2.14; in [5] it was 1.3; in experiment [6] it was -0.0553; in [7], -0.155. Besides, the values for the composite z-score in experiment [8], in experiment [9] and in [10] were 1.65, 0.113 and 1.55, respectively. Further, in experiment [2], the z-score was -2.34.

For the compound `CC(C)[Si]1(C(C)C)O[C@@H](c2ccccc2)c2cc(-c3ccc(-c4ccc(Cl)c(Cl)c4)o3)nc(-c3ccccc3)c21`, the composite z-score in experiment [1] is -0.342; in [3], -0.115; in experiment [4], 0.487; in [5] it was 0.0017; in [6] it was -0.137; in experiment [7] it was -0.138. Further, the composite z-score in [8] is 0.15; in experiment [9], -0.101; in [10] it was 0.575. For the same compound, in experiment [2], the z-score was -1.55.

In the case of `COC(=O)C[C@H]1O[C@]2(C(=O)N(C)c3ccccc32)[C@@H](C)[C@@H]1[Si](C)(C)F`, the composite z-score is 0.882 in [1]; 0.392 in experiment [3]; 0.0461 in experiment [4]; -0.389 in experiment [5]; -0.0472 in experiment [6]; 0.23 in experiment [7]. Besides, the values for the composite z-score in [8], in [9] and in experiment [10] were -0.357, 0.239 and -0.0089, respectively. The same compound yielded a z-score in [2] of 0.0456.

Consider `O=C1NC(=O)C2C1C=CC(C(O)c1cccs1)N2Nc1ccc(Cl)cc1Cl` (stereo not given), for which the composite z-score in experiment [1] was -1.16; in [3] it was -0.824; in experiment [4] it was 0.0484; in experiment [5], 0.243; in [6] it was -0.212; in [7], 0.0278. Besides, the composite z-score in experiment [8] was -0.774; in experiment [9], 1.89; in experiment [10] it was -0.779. Further, the z-score in [2] was -0.153.

For `O=C1[C@@]23C=C(Br)[C@H](C[C@@H]2CCOC3)[C@@]12CO2`, the composite z-score in [1] is 0.364; in [3], 0.459; in experiment [4], -0.206; in experiment [5], -0.657; in [6], -0.0585; in experiment [7], 0.151. Also, the figures for the composite z-score in [8], in experiment [9] and in experiment [10] were -0.303, 1.53 and 0.331, respectively. This compound also came in with a z-score in experiment [2] of -2.17.
